Pf Dd2 growth: qHTS Primary assay for Inhibitors of Plasmodium falciparum Dd2 growth in vitro; Potency, µM (series often up to 28.9 µM), usual class: inhibitors; 4.3% of 120,000 active; P. falciparum Dd2 growth, SYBR Green, 72 h; active = well fitted inhibition curve with a large enough effect; note: nearly all actives have a fitted effect of over 65% in size
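Infected erythrocytes (Dd2, 0.3% parasitemia, 2.5% hematocrit final) are added to compound in RPMI-1640/Albumax II medium, grown 72 h at 37C in low oxygen, then lysed with saponin/Triton-X containing SYBR Green and read by fluorescence.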
Numbers stand for hits; [ ] = another dose, or the depositor's remark. This excerpt belongs to a sample that is enriched for hits.

`O=C(NCc1ccc2c(c1)CCN2C(=O)c1ccncc1)c1ccccc1F` gave Pf Dd2 growth inactive.
`Cc1ccc(N2C(=O)N(Cc3cccc(Cl)c3)c3ccccc3S2(=O)=O)cc1` gave Pf Dd2 growth inactive.
Screening O=C(c1ccc2c(Cl)c3c(nc2c1)CCCC3)N1CCN(c2ccccc2F)CC1 returned Pf Dd2 growth inactive.
Screening O=C1CC(c2ccccc2)N(Cc2ccncc2)CCCN(C(=O)CN2CCCC2=O)CCN1 (configuration not stated) returned Pf Dd2 growth inactive.
O=C(CCc1ccc2c(c1)CN(C(=O)C1CC1)CCO2)NC1CCS(=O)(=O)C1 (configuration not stated) was read as Pf Dd2 growth inactive.
COc1ccc2c(CNC3CCCCCC3)c(C(=O)O)n(Cc3ccc(C)cc3)c2c1 was read as Pf Dd2 growth 8.9µM.
For COc1cccc(C2=CC(c3cc(Br)ccc3F)n3nnnc3N2)c1 (configuration not stated) the results were Pf Dd2 growth inactive.
For CCC(=O)N1CCN(c2nc3c(s2)CC(C(=O)NCc2ccc(F)cc2)CC3)CC1 (configuration not stated) the results were Pf Dd2 growth inactive.
`O=C(CSc1nc2ccccc2n1Cc1ccccc1)NCc1ccccc1` gave Pf Dd2 growth inactive.
For CCOc1ccc2c(n1)CCN(C(=O)Cc1cccc(C)c1)C2 the results were Pf Dd2 growth 10µM.
For COc1ccc(-c2nc(SCC(=O)N3CCC(C)CC3)n[nH]2)cc1 the results were Pf Dd2 growth inactive.
`CCOc1ccccc1N1CC(c2nc3ccccc3n2CCCOc2ccccc2OC)CC1=O` (configuration not stated) gave Pf Dd2 growth inactive.
`CC(C)C[C@H](CO)NC(=O)C[C@@H]1c2nc(NC(=O)c3ccco3)sc2C[C@@H]2[C@](C)(CO)[C@H](O)CC[C@]21C` gave Pf Dd2 growth 8.9µM.
`COc1ccccc1NC(=O)CSc1nc2c(oc3ccccc32)c(=O)n1-c1ccccc1F` gave Pf Dd2 growth inactive.
For COc1ccc(NC(=O)N2CCC(O)(c3csc(CN4CCN(C)CC4)n3)CC2)cc1 the results were Pf Dd2 growth inactive.
For O=C(c1ccc2c(c1)N(Cc1cccc(Cl)c1)C(=O)c1ccccc1S2(=O)=O)N1CCCC1 the results were Pf Dd2 growth inactive.
`CN1CCCN(C(=O)CCC[C@H]2NC[C@@H]3C[C@H]2CN(Cc2ccccc2)C3)CC1` gave Pf Dd2 growth inactive.
COc1ccc(CN2CCc3nc(N4CCN(C)CC4)[nH]c(=O)c3CC2)c(OC)c1 was read as Pf Dd2 growth inactive[5.79 µM].
For COc1ccc(C(=O)N2CCOCC(O)(CN3CCCC3)C2)c(OC)c1 (configuration not stated) the results were Pf Dd2 growth inactive.
`Cn1ncc2c(C(=O)NCCc3ccc(Cl)cc3)cc(-c3ccc([S+](C)(=O)[O-])cc3)nc21` gave Pf Dd2 growth inactive.
For CC(C)COc1ccc(C(=O)Nc2scc(-c3ccc(Br)cc3)c2C(=O)OC(C)C)cc1 the results were Pf Dd2 growth inactive.
`CCOC(=O)CCCn1nc2n(c1=O)CCN(Cc1cccc(Cl)c1)C2=O` gave Pf Dd2 growth inactive.
COc1cc(NC(=O)C2CCN(S(=O)(=O)c3c(C)noc3/C=C/c3cccs3)CC2)cc(OC)c1 was read as Pf Dd2 growth 11.2µM.
For COc1cc(NC(=O)CSc2ncccc2C(=O)OC(C)C)cc(OC)c1 the results were Pf Dd2 growth inactive.
For COc1ccc(N2CCN(C(=O)c3cn(C4CCCCC4)c(=O)c4c3c3ccccc3n4C)CC2)cc1 the results were Pf Dd2 growth 5µM.
For NC(=O)C1CCN(C(=O)C2CCCN(S(=O)(=O)c3ccccc3)CCC(=O)NCC2)CC1 (configuration not stated) the results were Pf Dd2 growth inactive.
`Cc1ccc2c(c1)nc1n2[C@@H](CNC2CCC2)COC1` gave Pf Dd2 growth inactive.
For CCOC(=O)c1cc(S(=O)(=O)NCc2ccc(F)cc2)[nH]n1 the results were Pf Dd2 growth inactive.
Screening CCn1cc(CN2CCN(S(C)(=O)=O)CC2)ccc1=O returned Pf Dd2 growth inactive.
Screening O=C1CCN(C(=O)c2cc3ccccc3[nH]2)CCCCCCN1 returned Pf Dd2 growth inactive.
Screening CC(C)NC(=O)N[C@H]1C[C@H]2C(=O)NC[C@@H](CCC(=O)N3CCCCC3)N2C1 returned Pf Dd2 growth inactive.
`O=C(c1ccccc1Cl)N1CCC2(C1)C(=O)N(CCc1ccccc1)c1ccccc12` (configuration not stated) gave Pf Dd2 growth inactive.
`Cc1cccc(C(=O)N2C(C(=O)N3CCOCC3)COC23CCN(C(=O)c2cccc(F)c2)CC3)c1` (configuration not stated) gave Pf Dd2 growth inactive.
O=C(O)COc1ccc(-c2nccc3c2C(=O)N(Cc2ccccc2)CC(COc2ccc4cccnc4c2)O3)cc1 (configuration not stated) was read as Pf Dd2 growth inactive.
For COc1ccc(C(=O)N[C@@H]2CCC[C@@H]2C(=O)Nc2cc(F)ccc2C)cn1 the results were Pf Dd2 growth inactive.
For CS(=O)(=O)N1CCC(C2CCN(C3CCOCC3)C2)CC1 (configuration not stated) the results were Pf Dd2 growth inactive.
`CN(C)C[C@@H]1CN(c2ccncn2)C[C@H]1NC(=O)COc1ccc(Cl)cc1` gave Pf Dd2 growth 7.9µM.
`Cc1cccc(NS(=O)(=O)c2ccc3c(c2)CCCN3C(=O)C2CCC2)c1C` gave Pf Dd2 growth inactive.
`O=C1NC(=NC2CCCCC2)C2(CCN(CC3CC3)CC2)N1c1cc(F)cc(F)c1` gave Pf Dd2 growth inactive.
Screening CCS(=O)(=O)N1CCCCCCNC(=O)[C@@H]2C[C@@H](C(=O)N3CCc4ccccc4C3)C[C@@H]21 returned Pf Dd2 growth inactive.
Screening O=S(=O)(Cc1ccccc1)NC[C@H]1Cn2c(-c3ccc(F)cc3)cnc2CO1 returned Pf Dd2 growth inactive.
`Cc1ccc(-c2nonc2NC(=O)c2ccc(F)cc2)cc1C` gave Pf Dd2 growth inactive.
Screening COCc1nnc(NC(=O)C2c3ccccc3C(=O)N(CC(C)C)C23CCCCC3)s1 (configuration not stated) returned Pf Dd2 growth 3.5µM.
Screening CN(C)c1cccc(C(=O)N2CCC(c3c[nH]c4ccccc34)(c3c[nH]c4ccccc34)CC2)c1 returned Pf Dd2 growth 4µM.
For Cc1ccc(-c2c(C(=O)NCc3ccc(F)cc3)oc(=O)c3ccccc23)cc1 the results were Pf Dd2 growth inactive.
For CN(Cc1ccccc1)C(=O)c1cc(-c2ccncc2)cn1C the results were Pf Dd2 growth inactive.
O=C1NCCCCCCN(C(=O)COc2ccc(F)cc2)[C@H]2CCC[C@@H]12 was read as Pf Dd2 growth inactive.
`CS(=O)(=O)N1CCC(C2CCN(Cc3ccc(Br)o3)C2)CC1` (configuration not stated) gave Pf Dd2 growth 4.5µM.

Screening data deposited in PubChem by National Center for Advancing Translational Sciences (NCATS).
